In PubChem BioAssay AID588453 (National Center for Advancing Translational Sciences (NCATS), 2011):
Several values for one entry are separate records, joined by “and”; a condition that tells them apart may be missing. Equal values may be shown once. Hit rate of the full screen: of about 390,000 compounds, about 4,000 (1%) were called active. Another 4% or so got no clear call; they are omitted. The call rests on the fitted dose curve; in most records, active means well fitted inhibition curve with a large enough effect; inconclusive means small, poorly fitted or top-dose-only effect; inactive means no such curve, though single readings can be large or run the other way. What follows is part of a selection rich in actives, with near analogues and random picks from the rest. Entries that show only a call come without a potency. The source holds several records for some structures; these can differ, active in one and inactive in another.
Further: nearly all actives have a fitted effect of over 65% in size.
Potency means the concentration at half of the fitted maximal effect.

What follows are compounds tested against Thioredoxin reductase 1, cytoplasmic (Rattus norvegicus) (UniProt O89049) (assay: qHTS Assay for Inhibitors of Mammalian Selenoprotein Thioredoxin Reductase 1 (TrxR1): qHTS). Conditions: recombinant rTrxR1, NADPH fluorescence consumption, selenite substrate; series mostly up to 114 µM.
Thioredoxin reductase 1, cytoplasmic (Rattus norvegicus), sequence (O89049 whole entry, looked up): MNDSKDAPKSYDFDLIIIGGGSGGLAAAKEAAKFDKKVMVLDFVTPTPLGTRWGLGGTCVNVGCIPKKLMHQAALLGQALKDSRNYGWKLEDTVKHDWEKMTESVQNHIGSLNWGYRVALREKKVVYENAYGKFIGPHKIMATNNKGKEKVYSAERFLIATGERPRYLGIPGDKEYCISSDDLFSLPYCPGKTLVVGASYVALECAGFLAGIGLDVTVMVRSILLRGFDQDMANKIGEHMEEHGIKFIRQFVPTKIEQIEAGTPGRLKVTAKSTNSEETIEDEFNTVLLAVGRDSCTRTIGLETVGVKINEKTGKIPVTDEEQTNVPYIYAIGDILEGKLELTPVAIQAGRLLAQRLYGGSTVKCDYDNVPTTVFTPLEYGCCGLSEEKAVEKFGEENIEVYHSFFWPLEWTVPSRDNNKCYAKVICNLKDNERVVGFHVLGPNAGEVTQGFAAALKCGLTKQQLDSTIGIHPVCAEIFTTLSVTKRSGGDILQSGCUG
Method in brief: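 Rat TrxR1 (90 nM in the dispensed reagent) was pre-reduced with 400 uM NADPH for 5 min at room temperature, then incubated with compound for 15 min. After 400 uM selenite was added, NADPH fluorescence (Ex 340/Em 450 nm) was followed for 8 min.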
`CCc1ccc(OCCCn2c(CCCNC(=O)C3CCCCC3)nc3ccccc32)cc1` was tested, and the Potency was “inactive”.
For `CCOc1ccccc1NC(=O)CCS(=O)(=O)c1cccc2nsnc12`, the Potency was “inactive”.
With `O=C(NCCCN1CCN(c2cccc(Cl)c2)CC1)c1nnc(Cc2ccc(F)cc2Cl)o1` the Potency was “inactive”.
With `CCN(CC(=O)Nc1ccccc1OC)C(=O)Cn1cnc2ccccc2c1=O` the Potency was “inactive”.
With `Cc1ccc2nc(N3CCN(c4cccc(Cl)c4)CC3)c3nnnn3c2c1` the Potency was “inactive”.
For `CN(C)c1cc2c(Nc3ccc4c(cnn4Cc4ccccc4)c3)ncnc2cn1`, the Potency was “inactive”.
In the case of `N#Cc1cc2[nH]c(=O)c(=O)[nH]c2cc1[N+](=O)[O-]`, the Potency is reported as “inactive”.
`Cc1sc(NC(=S)NC(=O)c2cccs2)nc1-c1ccc(CC(C)C)cc1` was tested, and the Potency was “inactive”.
In the case of `COc1ccc(S(=O)(=O)Nc2cccc3cccnc23)c(N)c1`, the Potency is reported as “inactive”.
In the case of `O=C(NCCCc1ccccc1)c1ccc2c(c1)sc1nc(-c3ccc(F)cc3)cn12`, the Potency is reported as “inactive”.
In the case of `Cc1ccc(-c2cc(C(F)(F)F)c(C#N)c(SCC(=O)Nc3ccccc3)n2)cc1`, the Potency is reported as “inactive”.
`CC(=O)NC(CC(=O)Nc1nc(-c2ccccc2)c(C(C)=O)s1)c1ccccc1` (stereo not drawn) was tested, and the Potency was “inactive”.
With `CCC1(C)CC(=O)c2c(ccc3oc(C(=O)Nc4ccc(C(C)=O)cc4)c(C)c23)O1` (stereo not drawn) the Potency was “inactive”.
For `C/C(=N\Nc1cccc(C(=O)O)c1)c1ccc2c(c1)Nc1ccccc1S2`, the Potency was “inactive”.
With `COc1cc(Cl)c(C)cc1NC(=O)CSc1nnc(CN2CCCC2)o1` the Potency was “inactive”.
`O=C(CSc1oc(-c2ccc(F)cc2)nc1S(=O)(=O)c1ccc(Br)cc1)NC1CCCCC1` was tested, and the Potency was “inactive”.
For `CCC(=O)Nc1ccc2nc(SCC(=O)N3CCc4ccccc43)sc2c1`, the Potency was “inactive”.
In the case of `O=C(Nc1ccc2nc(SCCOc3ccccc3Cl)sc2c1)c1ccco1`, the Potency is reported as “inactive”.
In the case of `COc1ccc(C(F)(F)F)cc1NC(=O)c1sc2nc(-c3cccs3)ccc2c1N`, the Potency is reported as “inactive”.
With `Oc1c(C(c2ccc(F)cc2)N2CCN(Cc3ccccc3)CC2)sc2nc(-c3ccco3)nn12` (stereo not drawn) the Potency was “inactive”.
`Cc1ccccc1C(=O)Nc1sc2c(c1C(=O)N1CCC(C)CC1)CCCC2` was tested, and the Potency was “inactive”.
With `C[n+]1ccccc1C1CCCC/C1=N\Nc1ccc([N+](=O)[O-])cc1[N+](=O)[O-]` (stereo not drawn) the Potency was “inactive”.
In the case of `CC(C)[C@@H](NC(=O)OC(C)(C)C)C(=O)NCC1CCC(C(=O)N[C@@H](Cc2ccccc2)C(=O)O)CC1` (stereo partly drawn), the Potency is reported as “inactive”.
With `CCCS(=O)(=O)c1ncc(Cl)c(C(=O)Nc2scc(-c3ccccc3)c2C(=O)OCC)n1` the Potency was 4.47 µM (active).
In the case of `NC(=O)c1ccsc1NC(=O)c1ccco1`, the Potency is reported as 56.2 µM (active).
In the case of `Fc1cccc(-n2ncc3c2ncn2nc(-c4ccccc4Cl)nc32)c1`, the Potency is reported as “inactive”.
For `N#CCCN1CCN(S(=O)(=O)c2ccc(S(=O)(=O)N3CCCC3)cc2)CC1`, the Potency was “inactive”.
With `CCCCNC(=O)CN1C(=O)NC(Cc2ccccc2)(Cc2ccccc2)C1=O` the Potency was “inactive”.
For `COc1ccc(CNC(=O)CS(=O)Cc2nc(-c3cccc(C)c3)oc2C)cc1` (stereo not drawn), the Potency was “inactive”.
For `O=C(CSc1nc2ccccc2nc1Cc1ccccc1)N1CCCCC1`, the Potency was “inactive”.
With `CCCOc1ccc(N2C(=O)CC(N(CCc3ccc(S(N)(=O)=O)cc3)C(C)=O)C2=O)cc1` (stereo not drawn) the Potency was “inactive”.
In the case of `Cc1csc(NC(=O)C2CCN(S(=O)(=O)c3ccccc3)CC2)n1`, the Potency is reported as “inactive”.
`Cc1ccc(-c2nnc(SCC(=O)NCc3ccccc3)nc2-c2ccc(C)cc2)cc1` was tested, and the Potency was “inactive”.
In the case of `O=C(OCCN1C(=O)c2ccccc2C1=O)Oc1ccccc1`, the Potency is reported as “inactive”.
`CN(Cc1ccco1)S(=O)(=O)c1nnc(NC(=O)c2ccccc2)s1` was tested, and the Potency was “inactive and 17.8 µM (active)”.
With `Cc1ccccc1N(C(=O)CNC(=O)c1cccs1)C(C(=O)NC1CCCC1)c1ccncc1` (stereo not drawn) the Potency was “inactive”.
With `O=C1[C@@H]2C(c3cccnc3)=NO[C@@H]2C(=O)N1c1ccc(Cl)cc1Cl` the Potency was 70.8 µM (active).
For `OC[C@H]1O[C@@H](n2cnc3c(NC4CCCC4)ncnc32)[C@H](O)[C@H]1O`, the Potency was “inactive”.
With `CCn1c(CNC(=O)C23CC4CC(CC(C4)C2)C3)nnc1SCC(=O)Nc1ccc(OC)cc1` the Potency was “inactive”.
For `CCOc1ccc(C(C)=O)cc1COC(=O)CN1C(=O)NC2(CCCC2)C1=O`, the Potency was 28.2 µM (active).
`COc1cc2nc(N3CCCN(C)CC3)nc(NC(C)C)c2cc1OC` was tested, and the Potency was “inactive”.
In the case of `CC(C)(C)n1ncc2c(=O)n(Cc3ccc(C(=O)c4ccccc4)cc3)cnc21`, the Potency is reported as “inactive”.
With `O=C(CN1CCN(S(=O)(=O)c2cc(Cl)ccc2Cl)CC1)c1ccc(O)c(O)c1` the Potency was 44.7 µM (active).
`O=[N+]([O-])c1ccc(N/N=C2/CCCCC2c2ccccn2)c([N+](=O)[O-])c1` (stereo not drawn) was tested, and the Potency was 3.55 µM (active).
For `CCOc1cc(CNC(=O)c2sc3ncnc(N(C)C4CCCCC4)c3c2C)ccc1OC`, the Potency was “inactive”.
For `O=C(c1ccc2c(c1)OCO2)N1CCNc2ccccc2C1`, the Potency was “inactive”.
`CSc1n[nH]c(-c2ccco2)n1` was tested, and the Potency was “inactive”.
`O=C(Nc1cccc(Cl)c1)c1csnn1` was tested, and the Potency was “inactive”.
With `C1=C(N2CCOCC2)/C(=C/c2nc3ccccc3[nH]2)CC1` the Potency was 15.8 µM (active).
With `O=C(O)C1CC(=O)N(Cc2cccnc2)C1` (stereo not drawn) the Potency was “inactive”.
For `Cc1cccc(CS(=O)(=O)c2ncc(Cl)c(C(=O)Nc3ccc(F)cc3)n2)c1`, the Potency was 7.94 µM (active).
For `Cc1ccc(C=O)cc1Cl`, the Potency was “inactive”.
With `Cc1ccc(OCCn2c(CNc3ccccc3C)nc3ccccc32)cc1` the Potency was “inactive”.
`Cc1ccccc1CN1C[C@@H]2C[C@@H](c3ccc4nsnc4c3)N3CCC[C@@]23C1=O` was tested, and the Potency was “inactive”.
With `Cc1cccc(C(=O)N2CCc3cc(CNC(=O)Cc4ccc(F)cc4)ccc32)c1` the Potency was “inactive”.
In the case of `C=CC(=O)Nc1ccc(Nc2ccnc(Nc3ccc(N4CCN(C)CC4)cc3)n2)cc1`, the Potency is reported as 12.6 µM (active).
In the case of `O=C(NCCc1ccccc1)c1ccc2c(c1)N(Cc1ccccc1)C(=O)c1ccccc1S2(=O)=O`, the Potency is reported as “inactive”.
`CCc1ccc(NS(=O)(=O)c2ccc3[nH]cc(C(=O)NCCc4cccc(C)c4)c(=O)c3c2)cc1` was tested, and the Potency was “inactive”.
In the case of `O=C1CCC[C@@H]2C[C@@]3(C[C@@H]4CCN1[C@H]24)Nc1ccccc1NC3=NCc1ccccc1`, the Potency is reported as “inactive”.
For `O=C(CCSCc1ccccc1F)N1CCN(c2ccc(Cl)cc2)CC1`, the Potency was “inactive”.
For `COc1ccc([N+](=O)[O-])cc1NC(=O)COC(=O)/C=C/c1ccco1`, the Potency was “inactive”.
For `COC(=O)c1ccc(NC(=O)CCc2c(C)nc3c(c(C)nn3-c3ccc(C)cc3)c2C)cc1`, the Potency was “inactive”.
`O=C1/C(=C\c2ccc(O)cc2)CCC1CNc1ccc(Cl)cc1` (stereo not drawn) was tested, and the Potency was 22.4 µM (active).
For `C/C=C\C=C\C(=O)N1CC2(CC(c3cccc(NC(=O)/C(C)=C\C)c3)=NO2)C[C@H]1C(N)=O` (stereo partly drawn), the Potency was 50.1 µM (active).
`COc1ccccc1NC(=O)CSc1nnc(-c2ccoc2C)n1CCc1ccccc1` was tested, and the Potency was “inactive”.
`CC1CCCN(c2cc3c(cc2F)c(=O)c(S(=O)(=O)c2cccc(Cl)c2)cn3Cc2ccccc2)C1` (stereo not drawn) was tested, and the Potency was “inactive”.
In the case of `COc1cccc(CNC(=O)Cn2c(=O)c3cccn3c3ccc(F)cc32)c1OC`, the Potency is reported as “inactive”.
For `O=C1c2ccccc2C(=O)N1c1ccc(S(=O)(=O)N2CCOCC2)c2ccccc12`, the Potency was “inactive”.
With `Cc1cccc(NC(=O)c2nc(S(=O)(=O)Cc3ccccc3)ncc2Cl)c1` the Potency was 5.62 µM (active).
`O=C(Nc1ccc([N+](=O)[O-])cc1)c1cnn2c1NC(=C1CC1)C=C2C(F)F` was tested, and the Potency was “inactive”.
With `Cc1cccc(NC(=O)C2CCCN2S(=O)(=O)c2cccc3nsnc23)c1C` (stereo not drawn) the Potency was “inactive”.
With `O=C(Cc1ccccc1)Nc1sc2c(c1C(=O)Nc1ccc(Br)cc1)CCC2` the Potency was “inactive”.
In the case of `NC(=O)CC[C@@H]1NC(=O)[C@H](CO)NC(=O)c2cc([N+](=O)[O-])cc(I)c2NCC[C@@H](C(N)=O)NC1=O`, the Potency is reported as 70.8 µM (active).
With `Cc1ccc(CN2CCC(n3nccc3NC(=O)CCCc3ccccc3)CC2)o1` the Potency was 70.8 µM (active).
For `CCc1cc2c(cc3c(=O)n(CC(=O)NCCc4ccc(OC)c(OC)c4)ncn32)s1`, the Potency was “inactive”.
In the case of `COc1cc(NC(=O)CN2CCN(S(=O)(=O)c3ccc(Br)cc3)CC2)cc(OC)c1`, the Potency is reported as “inactive”.
In the case of `CSc1nnc(NC(=O)c2nc(S(=O)(=O)Cc3ccc(C)cc3)ncc2Cl)s1`, the Potency is reported as 15.8 µM (active).
`COc1ccc(NC(=O)CSc2nc3ccccc3[nH]2)cc1` was tested, and the Potency was “inactive”.
In the case of `COC(=O)C1=C(C)N(C)C(C)=C(C(=O)OC)C1c1cccc(Br)c1`, the Potency is reported as “inactive”.
`Cc1ccc(Cl)cc1NC(=O)CCC(=O)N1CC(C)Sc2ccccc21` (stereo not drawn) was tested, and the Potency was “inactive”.
With `CC/C=C/C(=O)N1CC2(CC(c3cccc(NC(=O)CC)c3)=NO2)C[C@H]1C(N)=O` (stereo partly drawn) the Potency was “inactive”.
For `O=c1c(NCc2cccs2)nccn1-c1ccccc1`, the Potency was “inactive”.
For `CCOC(=O)C1CCN(c2csc3ccc(C)cc3c2=O)CC1`, the Potency was “inactive”.
With `COc1cc(NC(=O)c2nc3ccccc3nc2C)cc(OC)c1OC` the Potency was “inactive”.
`CCOc1ccc(CNC(=O)c2cc(-c3ccc(Cl)s3)nc3ccccc23)cc1` was tested, and the Potency was “inactive”.
With `COc1cc(C(=S)N2CCOCC2)cc(OC)c1OC(=O)c1ccc([N+](=O)[O-])cc1[N+](=O)[O-]` the Potency was “inactive”.
With `CC1(C)CC(=O)C=C(NCc2ccncc2)C1` the Potency was “inactive”.
`COc1cc(C2c3cc4c(cc3C(O)C3COC(=O)C23)OCO4)cc(OC)c1OC` (stereo not drawn) was tested, and the Potency was “inactive”.
With `COc1ccc(N2C(=O)/C(=C\c3ccco3)N=C2SCC(N)=O)cc1Cl` the Potency was “inactive”.
With `CC1=C(C(=O)OCC2CCCCC2)C(c2c(F)cccc2Cl)CC(=O)N1` (stereo not drawn) the Potency was “inactive”.
In the case of `COc1ccc(-c2nc(CS(=O)CC(=O)N3CCc4ccccc4C3)c(C)o2)cc1` (stereo not drawn), the Potency is reported as 7.94 µM (active).
In the case of `O=C(OCc1ccccc1F)c1ccc2c(c1)OCCO2`, the Potency is reported as “inactive”.
For `Oc1ccc(CNc2ccccc2O)cc1`, the Potency was 7.94 µM (active).
For `COc1ccc(C(=O)C2CCCN(S(=O)(=O)c3cccc(C)c3)C2)c(C)c1` (stereo not drawn), the Potency was “inactive”.
In the case of `CC(C)(C)n1nnnc1C(c1ccc2ncccc2c1)N1CCSCC1` (stereo not drawn), the Potency is reported as “inactive”.
In the case of `NC(=O)CC[C@@H]1NC(=O)[C@@H]2CCCN2C(=O)c2cc([N+](=O)[O-])cc(F)c2NCCC[C@@H](C(N)=O)NC1=O`, the Potency is reported as 12.6 µM (active).
With `COC(=O)C1=C(C)N(C(C)c2ccccc2)C(=O)/C1=C\c1ccco1` (stereo not drawn) the Potency was 28.2 µM (active).
With `Cc1ccccc1CN1CCN(CC(=O)NCc2ccccn2)C1=O` the Potency was “inactive”.
